The values below come from PubChem BioAssay (NCATS).

Test [1] in a line: qHTS for Inhibitors of Plasmodium falciparum (DD2) proliferation (AID 504314).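 Also: parasite DNA measured by SYBR Green fluorescence after red cell lysis.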 In a few lines:
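Erythrocytes infected with P. falciparum Dd2 (0.3% parasitemia, 2.5% hematocrit) exposed to compound 72 h at 37C, 5% CO2. Parasite DNA quantified by SYBR Green fluorescence after saponin/Triton lysis overnight; normalized to 0.29 uM artemisinin and DMSO.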
A general note: In qHTS, concentration-response curves come from the screen itself.

Test [2] can be described thus: qHTS for Inhibitors of Plasmodium falciparum (GB4) proliferation (AID 504315). Also: nearly all actives have a fitted effect of over 50% in size. In outline: (§1)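 Erythrocytes infected with P. falciparum line (0.3% parasitemia, 2.5% hematocrit final) incubated with compounds 72 h at 37 °C, 5% CO2; SYBR Green lysis buffer added, fluorescence read next day. Normalized to 0.29 uM artemisinin and DMSO.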
A short description of test [3]: qHTS for Inhibitors of Plasmodium falciparum (7G8) proliferation (AID 504316). Also: series mostly up to about 6.7 µM; nearly all actives have a fitted effect of over 65% in size. In a few lines:
as §1

Test [4] in a line: qHTS for Inhibitors of Plasmodium falciparum (HB3) proliferation (AID 504318). Also: nearly all actives have a fitted effect of over 60% in size. Also: potency is read from the fitted curve at half-maximal effect. In outline:
as §1

Test [5] can be described thus: qHTS for Inhibitors of Plasmodium falciparum (CP250) proliferation (AID 504320). In outline: as §1
The target of test [6] is Cytochrome P450 1A2 (Homo sapiens) (UniProt P05177). In words: p450-cyp1a2 (AID 410; calls by dose curve). In a few lines: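 Inhibition was calculated relative to 57 uM furafylline (full inhibition). The reaction used human CYP1A2 at 20nM with Luciferin-ME at its Km, 100uM, driven by an NADPH-regenerating system for 60 min at room temperature.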
Sequence of Cytochrome P450 1A2 (Homo sapiens) (P05177 whole entry, looked up): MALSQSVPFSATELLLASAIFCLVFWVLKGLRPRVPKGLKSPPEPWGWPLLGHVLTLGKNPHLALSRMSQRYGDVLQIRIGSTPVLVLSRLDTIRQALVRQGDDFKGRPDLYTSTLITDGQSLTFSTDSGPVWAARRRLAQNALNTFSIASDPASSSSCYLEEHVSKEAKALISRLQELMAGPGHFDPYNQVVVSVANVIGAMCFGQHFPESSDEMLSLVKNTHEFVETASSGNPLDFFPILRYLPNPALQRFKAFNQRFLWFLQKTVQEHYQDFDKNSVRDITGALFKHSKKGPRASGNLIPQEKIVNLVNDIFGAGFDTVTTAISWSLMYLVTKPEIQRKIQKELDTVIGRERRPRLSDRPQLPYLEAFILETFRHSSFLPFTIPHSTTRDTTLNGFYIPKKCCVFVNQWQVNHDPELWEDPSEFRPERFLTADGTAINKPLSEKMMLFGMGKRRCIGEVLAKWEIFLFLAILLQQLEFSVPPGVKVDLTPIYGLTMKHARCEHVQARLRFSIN
Test [7] addresses Cytochrome P450 2D6 (Homo sapiens) (UniProt P10635). Kind of test: qHTS Assay for Inhibitors and Substrates of Cytochrome P450 2D6 (AID 891). Also: potency is read from the fitted curve at half-maximal effect; nearly all actives have a fitted effect of over 60% in size. In a few lines:
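Human CYP2D6 (5 nM) with 30 uM Luciferin-ME EGE (at Km) in 100 mM KPO4, compound preincubated 10 min, then NADPH regeneration system for 60 min at room temperature. Luciferin read by luminescence; normalized to 1.43 uM quinidine.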

Test [8] deals with Ubiquitin carboxyl-terminal hydrolase 1 (Homo sapiens) (UniProt O94782). In words: Inhibitors of USP1/UAF1: Pilot qHTS (AID 504865).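 Also: rhodamine fluorescence freed from ubiquitin-rhodamine substrate followed over time; top concentration of the series differs between compounds; nearly all actives have a fitted effect of over 35% in size.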 In a few lines: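 Deubiquitinase activity followed as kinetic rhodamine fluorescence release from 150 nM Ub-Rho. 1 nM USP1/UAF1 with compound, after 15 min room-temperature preincubation, in HEPES pH 7.8 buffer containing TCEP, EDTA, BSA and Tween-20.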
Sequence of Ubiquitin carboxyl-terminal hydrolase 1 (Homo sapiens) (O94782 whole entry, looked up): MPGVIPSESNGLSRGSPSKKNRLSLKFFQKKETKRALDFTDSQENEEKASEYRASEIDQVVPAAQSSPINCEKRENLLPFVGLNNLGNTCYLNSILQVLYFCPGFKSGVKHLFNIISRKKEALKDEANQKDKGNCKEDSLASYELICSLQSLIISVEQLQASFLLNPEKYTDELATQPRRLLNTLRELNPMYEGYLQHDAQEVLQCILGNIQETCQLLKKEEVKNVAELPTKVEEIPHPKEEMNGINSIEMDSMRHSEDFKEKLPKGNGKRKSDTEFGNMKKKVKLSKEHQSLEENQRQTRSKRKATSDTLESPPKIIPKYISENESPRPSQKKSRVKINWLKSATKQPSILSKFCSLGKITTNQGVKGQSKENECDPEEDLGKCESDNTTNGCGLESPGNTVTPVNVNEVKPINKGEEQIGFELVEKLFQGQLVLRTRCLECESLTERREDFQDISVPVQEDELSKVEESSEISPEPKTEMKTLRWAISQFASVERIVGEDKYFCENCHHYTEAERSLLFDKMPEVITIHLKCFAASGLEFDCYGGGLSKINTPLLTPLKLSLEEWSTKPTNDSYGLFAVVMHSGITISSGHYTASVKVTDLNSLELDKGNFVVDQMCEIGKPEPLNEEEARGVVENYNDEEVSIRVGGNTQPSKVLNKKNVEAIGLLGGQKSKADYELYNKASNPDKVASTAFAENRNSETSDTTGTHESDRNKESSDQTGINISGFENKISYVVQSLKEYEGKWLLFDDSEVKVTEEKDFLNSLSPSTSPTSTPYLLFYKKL

Test [9] concerns the target Cytochrome P450 3A4 (Homo sapiens) (UniProt P08684). In words: qHTS Assay for Inhibitors and Substrates of Cytochrome P450 3A4 (AID 884). Also: potency is read from the fitted curve at half-maximal effect; nearly all actives have a fitted effect of over 50% in size. In a few lines: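 20 nM human CYP3A4 with 25 uM Luciferin-PPXE (at KM) in 200 mM KPO4, preincubated 10 min with compound; NADPH regeneration started a 60 min RT reaction. Luciferin detected by luminescence, normalized to 57 uM ketoconazole as full inhibition.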

Molecules are shown by their SMILES. “And” between values parts separate entries of the source, which are not always exact repeats. Equal values may be shown once. Inconclusive results are not listed. Some compounds were tested as several samples or in several runs, with calls that do not always agree. The source made the active and inactive calls. Unless noted, calls follow the shape of the dose curve; as a rule, active = well fitted curve in the direction sought with a large enough effect; inconclusive = small, poorly fitted or top-dose-only effect, or another doubt; inactive = no such curve, though single readings can be large; an effect the other way counts as inactive or inconclusive.

Sequence of Cytochrome P450 2D6 (Homo sapiens) (P10635 whole entry, looked up): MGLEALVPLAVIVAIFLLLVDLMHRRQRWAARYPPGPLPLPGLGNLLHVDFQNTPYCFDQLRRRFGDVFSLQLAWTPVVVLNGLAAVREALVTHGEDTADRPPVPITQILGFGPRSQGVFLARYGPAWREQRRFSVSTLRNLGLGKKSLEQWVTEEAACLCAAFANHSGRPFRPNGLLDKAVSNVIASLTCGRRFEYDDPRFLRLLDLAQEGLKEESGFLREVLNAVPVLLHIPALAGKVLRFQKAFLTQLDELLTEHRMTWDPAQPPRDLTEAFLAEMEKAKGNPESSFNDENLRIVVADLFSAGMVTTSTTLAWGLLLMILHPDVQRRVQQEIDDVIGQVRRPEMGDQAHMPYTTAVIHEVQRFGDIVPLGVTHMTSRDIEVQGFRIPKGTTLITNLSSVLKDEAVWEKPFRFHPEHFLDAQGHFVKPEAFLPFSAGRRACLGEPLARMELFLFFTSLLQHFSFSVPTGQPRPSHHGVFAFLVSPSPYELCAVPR
Sequence of Cytochrome P450 3A4 (Homo sapiens) (P08684 whole entry, looked up): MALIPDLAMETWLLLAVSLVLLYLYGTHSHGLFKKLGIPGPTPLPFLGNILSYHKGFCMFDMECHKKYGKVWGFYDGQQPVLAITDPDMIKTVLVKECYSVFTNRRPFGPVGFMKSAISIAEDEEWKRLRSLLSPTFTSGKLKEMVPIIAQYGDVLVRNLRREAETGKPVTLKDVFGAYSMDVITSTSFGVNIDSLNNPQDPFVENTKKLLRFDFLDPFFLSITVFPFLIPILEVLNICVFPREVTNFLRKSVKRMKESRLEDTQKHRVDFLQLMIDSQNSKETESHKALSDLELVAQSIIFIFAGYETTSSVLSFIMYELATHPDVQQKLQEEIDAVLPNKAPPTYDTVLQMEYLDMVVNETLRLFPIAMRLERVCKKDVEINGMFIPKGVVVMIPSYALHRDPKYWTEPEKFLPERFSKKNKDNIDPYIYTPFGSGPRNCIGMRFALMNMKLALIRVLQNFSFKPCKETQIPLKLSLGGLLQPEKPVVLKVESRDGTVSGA

Turning to `CCOC(=O)[C@]12C[C@@H]3CCN(C(=O)N(C(C)=O)[C@@H]1c1ccccc1)[C@@H]32`, the compound was called inactive in [1], in [2], in test [3] and in test [5]. In test [4], the Potency entry is “inactive”.

As for `COC(=O)[C@]12C[C@@H]3CCN(C(=O)N[C@@H]1c1ccccc1)[C@@]32C`, the call in [1], in test [2], in test [3] and in test [5] was inactive. Also, in [4], the Potency result was “inactive”.

Turning to `COc1ccc(C[C@H]2NC[C@H](O)[C@@H]2OC(C)=O)cc1`, the Potency result in test [6] and in test [8] was “inactive” in each case. Besides, the Potency in [7] was 7.94 µM (active).

As to `COC(=O)C1C2CC(C)C(c3ccccc32)N1C(=O)C(F)(F)F` (stereo not given), the compound was classed as inactive in test [1], in test [2], in test [3] and in [5]. Moreover, in test [4], the Potency entry is “inactive”.

On to `C=C1[C@@H]2CCN3C(=O)N[C@@H](c4ccccc4)[C@@]1(C(=O)OCC)C23` (stereo not given in full), for which the compound was classed as inactive in [1], in [2], in test [3] and in test [5]. Moreover, the Potency entry in test [4] is “inactive”.

Consider `CCOC(=O)[C@]12C[C@]3(C)CCCN(C(=O)N[C@@H]1c1ccccc1)[C@@H]32`, for which the call in [1], in [2], in test [3] and in test [5] was inactive. Besides, the Potency result in test [4] was “inactive”.

`CCOC(=O)[C@@]12C3[C@@H](CCN3C(=O)N[C@@H]1c1ccccc1)[C@@H]2C` (stereo not given in full): the compound was classed as inactive in test [1], in test [2], in test [3] and in test [5]. Besides, the Potency result in test [4] was “inactive”.

Regarding `COC(=O)C12CC3=CCC4C(=O)N(c5ccccc5)C(=O)C4C3Cc3ccccc3[C@H]1CNC2=O` (stereo not given in full), the outcome in test [2] and in test [5] was inactive. Moreover, in test [4], the Potency result was “inactive”.

Turning to `C/C(=C\C=C/[C@@H](C)C(=O)O)[C@H]1CN[C@H](C(=O)O)[C@@H]1CC(=O)O`, the Potency result in test [6] is “inactive”.

With `NCCCP(=O)(O)CC1CCCCC1`, in test [8], the Potency result is “inactive”.

As to `COC(=O)[C@@]1(C=C2c3ccc(F)cc3[C@@H](OC)[C@@H]2C)[C@@H]2c3ccccc3O[C@@H]21`, the call in test [2] was inactive.

Consider `O=C(Cc1ccc(Cl)c(Cl)c1)N1CCCC[C@H]1CN1CCCC1`, for which the Potency entry in test [6] was “inactive”. In addition, the Potency is 7.94 µM (active) in [9]; 7.94 µM (active) and 2.51 µM (active) in test [7].

For the compound `N[C@H](Cc1o[nH]c(=O)c1Cl)C(=O)O`, the Potency result in [6] was “inactive”. In test [7], the Potency is 0.158 µM (active).

Consider `CC(=O)[C@]12[C@H](c3ccccc3)[C@@H]3CCN(C(=O)N[C@H]1c1ccccc1)[C@@]32C`, for which the compound was called inactive in test [1], in test [2] and in [5]. Besides, the Potency entry in test [4] was “inactive”.

As to `CO[C@@H]1c2ccccc2[C@H]2C(C(=O)O)c3c(n(C)c4ccccc34)[C@H]2[C@H]1C` (stereo not given in full), the outcome in test [1], in test [2], in test [3] and in [5] was inactive.

For `COC(=O)C1=C[C@H]([C@@H](C)[C@H](OC)c2ccccc2Br)[C@H]2[C@H]1c1ccccc1N2C`, the compound was called inactive in test [1], in test [2], in test [3] and in [5]. The Potency in [4] is 1.9 µM (active) and inactive.

Regarding `CC(=O)[C@]12C[C@]3(C)CCCN(C(=O)N[C@@H]1c1ccccc1)C32` (stereo not given in full), the compound was called inactive in [1], in [2], in [3] and in test [5]. Moreover, the Potency result in test [4] is “inactive”.

Turning to `COC(=O)[C@@]12Cc3ccccc3[C@H]1C[C@H](C)[C@@H](C)N2C(=O)C(F)(F)F`, the outcome in test [2], in test [3] and in test [5] was inactive.

As for `COC(=O)C1=C2CCCO[C@H]2[C@@H]2[C@@H](C)[C@H](OC)c3ccccc3[C@@H]12`, the compound was called inactive in test [1], in test [2], in test [3] and in test [5].

With `COC(=O)[C@@]1(C=C2c3ccc(F)cc3[C@@H](OC)[C@@H]2C)[C@@H]2Oc3ccccc3[C@@H]21`, the call in [1], in test [2] and in [5] was inactive.

Take `CC(=O)[C@]12C[C@@H]3CCCN(C(=O)N[C@@H]1c1ccccc1)[C@@H]32`: the outcome in test [1], in [2], in test [3] and in test [5] was inactive. Besides, in test [4], the Potency entry is “inactive”.

With `CC(=O)[C@@]12C3[C@@H](CCN3C(=O)N[C@H]1c1ccccc1)[C@H]2c1ccccc1` (stereo not given in full), the result in test [1] and in test [5] was inactive. In test [4], the Potency entry was “inactive”.

Turning to `COC(=O)C1=NN=C(C(=O)OC)[C@@]2(C)c3ccccc3NC12` (stereo not given in full), the result in test [1], in [2], in [3] and in test [5] was inactive. Moreover, the Potency entry in [4] was “inactive”.

For the compound `CCC[C@]12CCN3C(=O)N[C@@H](c4ccccc4)[C@](C(=O)OCC)(C1)[C@H]32`, the outcome in [1], in [2], in [3] and in [5] was inactive. Further, the Potency result in [4] is “inactive”.
